In PubChem BioAssay (EPA / NIEHS):
Calls of active or inactive are those of the source. Rule for the calls: active = hit-call score of the fitted dose curve at least 0.9, where 1 is the maximum; inactive = score below 0.9.

What follows are molecules tested on Monocyte Chemoattractant Protein-1 (MCP1), CCL2 (gene 6347) (assay: BSK_SAg_MCP1: BioMAP Diversity Plus: SAg Assay for Monocyte Chemoattractant Protein-1 (MCP1) Biomarker Activity (AID 2283090)). Conditions: primary human HUVEC with PBMC; actives raise or lower the signal.
Method in brief: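 Values derive from bidirectional fitting of ELISA-measured MCP1 against DMSO controls. Readings were taken 24 h after dosing human vascular endothelial cells co-cultured with peripheral blood mononuclear cells under superantigen stimulation.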

Structure (SMILES) | outcome | AC50
COP(=O)(NC(C)=O)SC (stereo unspecified) | inactive | 
CCOP(=O)(SC(C)CC)N1CCSC1=O (stereo unspecified) | inactive | 
Cc1ccn2nc(S(=O)(=O)Nc3c(F)cccc3F)nc2n1 | inactive | 
CN1COCN(Cc2cnc(Cl)s2)C1=N[N+](=O)[O-] | inactive | 
CC1=NNC(=O)N(/N=C/c2cccnc2)C1 | inactive | 
CNC(=O)Oc1cccc2c1OC(C)(C)O2 | inactive | 
S=C1NCCN1 | inactive | 
CCCSP(=O)(OCC)SCCC | inactive | 
CCCCOC(=O)[C@@H](C)Oc1ccc(Oc2ccc(C#N)cc2F)cc1 | inactive | 
CCOC(=O)COc1cc(-c2nn(C)c(OC(F)F)c2Cl)c(F)cc1Cl | inactive | 
CON=C(C(=O)OC)c1ccccc1CON=C(C)c1cccc(C(F)(F)F)c1 |  | 4.09 µM (active)
FC(F)C(F)(F)OCC(Cn1cncn1)c1ccc(Cl)cc1Cl (stereo unspecified) | inactive | 
CCc1cccc(C)c1N(C(=O)CCl)C(C)COC (stereo unspecified) | inactive | 
CCC(=O)Nc1ccc(Cl)c(Cl)c1 | inactive | 
CSc1nc(NC(C)C)nc(NC(C)C)n1 |  | 36.5 µM (active)
CCOP(=O)(NC(C)C)Oc1ccc(SC)c(C)c1 (stereo unspecified) | inactive | 
CCOP(=S)(OCC)Oc1ccc([N+](=O)[O-])cc1 | inactive | 
CCOP(=O)(OCC)Oc1cc(C)nc(C(C)C)n1 | inactive | 

Structure (SMILES) | outcome | AC50
CC[C@H](C)[C@H]1O[C@]2(C=C[C@@H]1C)C[C@@H]1C[C@@H](C/C=C(\C)[C@@H](O[C@H]3C[C@H](OC)[C@@H](O[C@H]4C[C@H](OC)[C@@H](NC)[C@H](C)O4)[C@H](C)O3)[C@@H](C)/C=C/C=C3\CO[C@@H]4[C@H](O)C(C)=C[C@@H](C(=O)O1)[C@]34O)O2 |  | 3.38 µM (active)
COc1ccc(C(=CC(=O)N2CCOCC2)c2ccc(Cl)cc2)cc1OC |  | 12.8 µM (active)
C[N+]1(C)CCCCC1 | inactive | 
CCOP(=S)(OCC)Oc1cc(C)nc(C(C)C)n1 | inactive | 
CCCCN(CC)c1c([N+](=O)[O-])cc(C(F)(F)F)cc1[N+](=O)[O-] | inactive | 
CC(Oc1cccc(Cl)c1)C(=O)O (stereo unspecified) | inactive | 
CCCCSP(=O)(SCCCC)SCCCC |  | 20 µM (active)
CCCCOC(=O)c1ccccc1C(=O)O | inactive | 
O=C(O)c1cc(Oc2ccc(C(F)(F)F)cc2Cl)ccc1[N+](=O)[O-] | inactive | 
COP(=O)(OC)SCn1c(=O)oc2cc(Cl)cnc21 | inactive | 
CNC(=O)ON=C(SC)C(=O)N(C)C | inactive | 
CCOP(=S)(OCC)OC(Cl)C(Cl)(Cl)Cl (stereo unspecified) | inactive | 
CCCOc1nn(C(=O)NS(=O)(=O)c2ccccc2C(=O)OC)c(=O)n1C | inactive | 
CSc1nnc(C(C)(C)C)c(=O)n1N | inactive | 
CCOC(=O)CC(SP(=O)(OC)OC)C(=O)OCC (stereo unspecified) | inactive | 
CC(C)=CC1C(C(=O)OCN2C(=O)C3=C(CCCC3)C2=O)C1(C)C (stereo unspecified) |  | 18.2 µM (active)
C#CC(C)(C)NC(=O)c1cc(Cl)cc(Cl)c1 | inactive | 
COP(=O)(OC)C(O)C(Cl)(Cl)Cl (stereo unspecified) | inactive | 
